Most compounds without a hit are left out; they make up all but 2.8% or so of the library.
PP1 inh: PP1-alpha phosphatase inhibitors, primary screen, counter-screen for PP5 inhibitor project, biochemical, fluorescence, OMFP substrate, single point; inhibition, % at 6.7 µM; 320,000 tested, 0.9% active; purified PP1alpha; Serine/threonine-protein phosphatase PP1-alpha catalytic subunit (Homo sapiens), P62136;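 active = inhibition above the mean inhibition of all tested compounds plus 3 SD, computed separately for each screening campaign, cut at about 15% in these data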
SKKanGAS inh: S. pyogenes SKKanGAS growth inhibitors in kanamycin, primary screen, streptokinase expression inhibitor project, SKKanGAS strain, BacTiter-Glo luminescence. 6 h. AID 1662, 2009. inhibition, % at 7.5 µM. 300,000 tested, 1.3% active;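 active = mean replicate score, as percent of positive control median, at least 50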;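 also: strain carries kanamycin resistance gene driven by streptokinase promoter and grows in 40 µg/ml kanamycin; loss of luminescence reflects streptokinase promoter inhibition or plain growth inhibition; 0% = median of DMSO wells and 100% = positive control at its reference dose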
PP5 primary: PP5 phosphatase inhibitors, primary screen, biochemical, fluorescence; Serine/threonine-protein phosphatase 5 (Homo sapiens), P53041; purified PP5c, OMFP substrate fluorescence; inhibition, % at 6.7 µM; 320,000 tested, 0.18% active; AID 1987, 2009;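 active = inhibition above the campaign's mean inhibition across all tested compounds plus 3 SD, cut at about 9.5% in these data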;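 also: 0% = DMSO only and 100% = 100 µM cantharidin control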
IDE inh: human IDE inhibitors in live cells, primary screen, fluorescence polarization, HEK cells, FAbetaB substrate. FAbetaB cleavage. inhibition, % at 5.59 µM. 320,000 tested, 0.41% active. AID 434962, 2010;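 active = percent inhibition above the average of all tested compounds plus 3 SD, set per screening campaign, cut at about 16% in these data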;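 also: IDE supplied by intact live HEK cells; FP after avidin binding of uncleaved biotin substrate so inhibition keeps polarization high; 0% = DMSO wells and 100% = 60 µM reference IDE inhibitor Ii1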
Granule exo inh: LAMP-1 surface exposure blockers, TALL-104 cells – cell-based, flow cytometry, MLPCN library, primary screen. 360,000 tested, 0.66% active. inhibition, % at 10 µM. TALL-104 LAMP-1 surface exposure; cells stimulated with thapsigargin and PMA. AID 651702, 2012;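 active = inhibition above about 55%, limit read from the data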
IDE cell activ: human IDE activators in live cells, primary screen, fluorescence polarization, HEK cells, FAbeta-B substrate | Insulin-degrading enzyme (Homo sapiens), P14735 | FAbeta-B cleavage; 0% vehicle, 100% cell-free pure enzyme wells | activation, % at 5.96 µM | 340,000 tested, 0.073% active | AID 493087, 2011;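 active = activation above the mean of all tested compounds plus 3 SD, set per screening campaign, cut at about 17% in these data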
PP5 inh confirm: PP5 phosphatase inhibitors, confirmation, biochemical, fluorescence, human; 460 tested, 22% active; AID 2331, 2010; Purified PP5, fluorogenic phosphatase substrate; shares compounds with PP5 primary; inhibition, % at 6.7 µM; in the data active = inhibition above about 9.5%
PP1 counter 3x: PP1 phosphatase inhibitors, counter-screen for PP5 inhibitor project, biochemical, fluorescence, triplicate | shares compounds with PP5 primary | PP1 enzyme, fluorescent phosphatase substrate | inhibition, % at 6.7 µM | 460 tested, 4% active | AID 2355, 2010; in the data active = inhibition above about 16%
* marks the source's active call; other numbers are inactive results; i = inactive; . = not tested or not shown.

SMILES | PP1 inh | SKKanGAS inh | PP5 primary | IDE inh | Granule exo inh | IDE cell activ | PP5 inh confirm | PP1 counter 3x
CCN(CC)S(=O)(=O)c1cc(C(=O)Nc2nncs2)c(Cl)cc1Cl | 4 | -9 | 11* | 9 | 0 | 0 | -2 | -1
COc1ccc(OC)c(NC(=O)CSc2nc(=O)n(Cc3ccccn3)c3c2CCC3)c1 | -5 | -2 | 0 | -9 | 5 | 4 | . | .
O=S(=O)(c1ccc(Br)s1)n1cccn1 | -3 | 4 | 12* | 8 | 0 | 2 | -3 | -4
O=C(O)C1C2C=CC(O2)C1C(=O)Nc1ccc(S(=O)(=O)N2CCc3ccccc32)cc1 (stereo not given) | 3 | -12 | 17* | 12 | 1 | -26 | 3 | 3
CCN(CC)c1ccc(C(=O)NC(=S)Nc2cc(S(=O)(=O)N3CCOCC3)ccc2-n2cncn2)cc1 | -4 | 2 | 18* | -3 | -11 | 1 | -4 | 3
O=C(NCCc1ccccc1)/C(=C\c1ccc([N+](=O)[O-])cc1)NC(=O)c1ccco1 | -9 | 2 | 2 | 1 | -8 | -3 | . | .
O=C(Cc1ccc(Cl)cc1)NNC(=S)NC(=O)c1cccnc1 | -2 | 14 | -1 | 4 | 0 | 2 | . | .
O=C(Nc1ccc(N2CCOCC2)cc1)c1csc(COCCO)n1 | . | . | . | . | 2 | . | . | .
Cc1ccc(CNC(=O)C2CCC(=O)N(Cc3ccccc3F)C2)s1 (stereo not given) | -4 | -9 | 3 | 3 | 7 | 6 | . | .
CC1(C)CC1C(=O)Nc1ccc([N+](=O)[O-])cc1Br (stereo not given) | 3 | -1 | 3 | 7 | 0 | 4 | . | .
O=C(NC1CC1)c1sc2cc(Cl)ccc2c1Cl | -1 | 0 | 2 | 1 | 13 | -2 | . | .
COC(=O)c1c(C(=O)OC)c(-c2ccc(OC)cc2)n2c1CS(=O)(=O)C2 | -2 | 0 | 0 | 6 | -16 | -1 | . | .
O=C(O)C1C2C=CC(C2)C1C(=O)Nc1ccc2c(c1)OCCO2 (stereo not given) | 1 | 4 | 0 | -1 | 2 | -4 | . | .
CC(C)(C)P(=O)(CO)c1ccccc1 (stereo not given) | -2 | -3 | 11* | -2 | -1 | 1 | -3 | -4
CC[C@H]1OC(=O)C[C@@H](O)[C@H](C)[C@@H](O[C@@H]2O[C@H](C)C[C@H](N(C)C)[C@H]2O)[C@@H](CC=O)C[C@@H](C)C(=O)C=C[C@]2(C)O[C@H]2[C@@H]1C | -2 | 111* | -3 | -2 | . | . | . | .
CCOc1ccc(-c2n[nH]c(C)c2Oc2ccccc2OC)c(O)c1 | 4 | -5 | 11* | -9 | 4 | 5 | 6 | 4
Cc1cc(NCCCN(C)C)n2c(nc3ccccc32)c1C#N | -2 | 3 | -1 | 2 | 3 | -4 | . | .
COCCn1c(N)c(C(=O)NCC2CCCO2)c2nc3ccccc3nc21 (stereo not given) | 4 | 17 | 13* | -1 | 0 | -6 | 15* | -4
COC(=O)c1ccccc1-c1c2ccc(=N)cc-2oc2cc(N)ccc12 | i | . | i | -3 | 1 | 39* | . | .
COc1ccc(OC)c(C2=Nn3c(nnc3-c3cccc(OC(C)C)c3)SC2)c1 | 3 | 37 | 12* | 2 | 33 | 9 | 0 | 0
Cc1cccc(NC2=CC(=O)CC(C)(C)C2)c1C | -5 | -16 | -2 | -3 | -3 | 3 | . | .
CCOC(=O)c1c(/N=C/C2=C(O)CCCC2=O)sc(C)c1C | -6 | 3 | 3 | 2 | -2 | 0 | . | .
CCn1c(=O)c([N+](=O)[O-])c(N2CCN(Cc3ccc4c(c3)OCO4)CC2)c2ccccc21 | -2 | 4 | 10* | -2 | 3 | 12 | -4 | -2
CC(NC(=O)c1cc(S(=O)(=O)N2CCOCC2)cn1C)c1ccccc1 (stereo not given) | 1 | 2 | 3 | 3 | 0 | 11 | . | .
